PubChem BioAssay (NCI)
The panel holds about 79,000 compounds, 15% with a hit somewhere; the sample as a whole holds those more often. Activity calls are given as the source filed them. Rule as the data show it: active = growth inhibition above about 70%; inactive = the rest.

How the values were obtained:
[1] = NCI Yeast Anticancer Drug Screen. Data for the mlh1 strain (AID 171);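 also: 0% = growth of vehicle-treated control cultures of the same strain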; conditions: S. cerevisiae mlh1 strain growth inhibition, hits give high values
Summary of the method: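 Measured: yeast growth. Reference: vehicle-treated controls. Organism: strain with a defined alteration affecting DNA damage repair or cell cycle control, treated with compound.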

[2] = NCI Yeast Anticancer Drug Screen. Data for the sgs1 strain (AID 173);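 also: 0% = growth of vehicle-only control cultures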; conditions: S. cerevisiae sgs1 mutant, hits give high values
Summary of the method: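 Each compound was added to cultures of the altered yeast strain. Growth was recorded, and inhibition was derived by comparison with vehicle controls.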

[3] = NCI Yeast Anticancer Drug Screen. Data for the mlh1 rad18 strain (AID 175); conditions: S. cerevisiae mlh1 rad18 strain growth inhibition, hits give high values
Summary of the method: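 Genetically defined yeast (DNA repair-deficient) exposed to compounds; growth inhibition determined relative to vehicle.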

[4] = NCI Yeast Anticancer Drug Screen. Data for the rad18 strain (AID 177); conditions: S. cerevisiae rad18 mutant growth inhibition, hits give high values
Summary of the method: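 Vehicle-treated cultures served as the baseline for scoring compound-induced growth inhibition in DNA-repair-mutant yeast.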

[5] = NCI Yeast Anticancer Drug Screen. Data for the wt1 strain (AID 149);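 also: 0% = growth of vehicle-treated wt1 cultures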; conditions: S. cerevisiae wt1 strain (SPY 50644) growth inhibition, hits give high values
Summary of the method: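 Yeast wt1 strain exposed to compounds; growth inhibition measured relative to vehicle-treated controls.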

[6] = NCI Yeast Anticancer Drug Screen. Data for the rad50EPP+ strain (AID 151);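 also: 0% = growth of vehicle-treated control cultures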; conditions: S. cerevisiae rad50 mutant strain, hits give high values
Summary of the method: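 Vehicle-normalised growth inhibition; rad50EPP+ yeast strain, altered in DNA damage repair, compound-treated.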

[7] = NCI Yeast Anticancer Drug Screen. Data for the mgt1 strain (AID 153); conditions: S. cerevisiae mgt1 mutant growth inhibition, hits give high values
Summary of the method: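 Vehicle-normalized growth inhibition is determined in mgt1 yeast, a strain selected for a defined alteration in DNA repair or cell cycle control.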

[8] = NCI Yeast Anticancer Drug Screen. Data for the rad50 strain (AID 155);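 also: 0% = growth of vehicle-only cultures of the same strain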; conditions: S. cerevisiae rad50 strain growth inhibition, hits give high values
Summary of the method: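 Yeast carrying a defined DNA repair defect were exposed to test compounds, and growth was compared with vehicle-treated controls to give percent inhibition.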

[9] = NCI Yeast Anticancer Drug Screen. Data for the mec2-1 strain (AID 157); conditions: S. cerevisiae mec2-1 strain, hits give high values
Summary of the method: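 Mutant yeast (mec2-1) grown with compound; growth inhibition relative to vehicle control reported.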

[10] = NCI Yeast Anticancer Drug Screen. Data for the rad14 strain (AID 159);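 also: 0% = growth of vehicle-treated control cultures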; conditions: S. cerevisiae rad14 strain growth inhibition, hits give high values
Summary of the method: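 Yeast cells carrying a defined DNA-repair defect were exposed to compounds, and growth inhibition was calculated relative to vehicle-treated control cultures.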

[11] = NCI Yeast Anticancer Drug Screen. Data for the sgs1 mgt1 strain (AID 161);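 also: 0% = growth of cultures given vehicle only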; conditions: S. cerevisiae sgs1 mgt1 strain, hits give high values
Summary of the method: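 Percent growth inhibition was derived by comparing compound-exposed mutant yeast with vehicle-exposed cultures. The strain carries alterations in DNA damage repair.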

[12] = NCI Yeast Anticancer Drug Screen. Data for the CLN2oe strain (AID 163);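 also: 0% = growth of vehicle-only control cultures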; conditions: S. cerevisiae CLN2oe strain, hits give high values
Summary of the method: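 Compounds are applied to yeast harbouring a defined cell-cycle control change; reduced growth compared with vehicle-treated controls gives the value.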

[13] = NCI Yeast Anticancer Drug Screen. Data for the cln2 rad14 strain (AID 165);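 also: 0% = growth equal to vehicle treated cultures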; conditions: S. cerevisiae cln2 rad14 strain, hits give high values
Summary of the method: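 Readout is yeast growth inhibition versus vehicle-treated controls, using a strain with cln2 and rad14 alterations exposed to compound.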

[14] = NCI Yeast Anticancer Drug Screen. Data for the bub3 strain (AID 167); conditions: S. cerevisiae bub3 mutant strain, hits give high values
Summary of the method: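 Compounds were applied to a genetically altered yeast strain carrying a cell-cycle control defect. Growth inhibition was scored against vehicle-treated controls.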

[15] = NCI Yeast Anticancer Drug Screen. Data for the wt2 strain (AID 169);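 also: 0% = growth of vehicle-treated yeast cultures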; conditions: S. cerevisiae wt2 strain growth inhibition, hits give high values
Summary of the method: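 Against vehicle-treated controls, the growth of yeast exposed to each compound was compared, and the inhibition was recorded.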

[16] = at 5.0 µM (retest, dose inferred, filed as 0.5)
[17] = at 50.0 µM (retest, dose inferred, filed as 5.0)

Measured: growth inhibition

Cc1ccc2oc(-c3cccc(N)c3)nc2c1
inactive: [1]; at 1.2 µM -4% | [1]; at 3.7 µM 6% | [1]; at 11.0 µM -2% | [1]; at 33.0 µM 2% | [1]; at 100.0 µM 21% | [2]; at 1.2 µM -1% | [2]; at 3.7 µM 0% | [2]; at 11.0 µM 2% | [2]; at 33.0 µM 5% | [2]; at 100.0 µM 10% | [3]; [16] -7% | [3]; [17] 28% | [3]; at 50.0 µM -6% | [4]; at 1.2 µM -2% | [4]; at 3.7 µM -4% | [4]; at 11.0 µM 3% | [4]; at 33.0 µM 17% | [4]; at 100.0 µM 53%

CCCC#CCOC(=O)c1cc([N+](=O)[O-])cc([N+](=O)[O-])c1
active: [5]; at 11.0 µM 99% | [5]; at 33.0 µM 99% | [5]; at 100.0 µM 99% | [6]; at 3.7 µM 92% | [6]; at 11.0 µM 99% | [6]; at 33.0 µM 99% | [6]; at 100.0 µM 99% | [7]; at 3.7 µM 86% | [7]; at 11.0 µM 99% | [7]; at 33.0 µM 99% | [7]; at 100.0 µM 99% | [8]; [16] 88% | [8]; at 11.0 µM 98% | [8]; at 33.0 µM 98% | [8]; [17] 99% | [8]; at 50.0 µM 99.5% | [8]; at 100.0 µM 99% | [9]; [16] 99% | [9]; at 11.0 µM 99% | [9]; at 33.0 µM 99% | [9]; [17] 100% | [9]; at 50.0 µM 99.7% | [9]; at 100.0 µM 99% | [10]; at 11.0 µM 98% | [10]; at 33.0 µM 99% | [10]; at 100.0 µM 99% | [11]; [16] 97% | [11]; [17] 100% | [11]; at 50.0 µM 99.7% | [12]; at 11.0 µM 99% | [12]; at 33.0 µM 99% | [12]; at 100.0 µM 99% | [13]; [17] 99% | [13]; at 50.0 µM 99.5% | [14]; [16] 86% | [14]; at 11.0 µM 98% | [14]; at 33.0 µM 98% | [14]; [17] 99% | [14]; at 50.0 µM 99.8% | [14]; at 100.0 µM 99% | [15]; at 3.7 µM 95% | [15]; at 11.0 µM 97% | [15]; at 33.0 µM 99% | [15]; at 100.0 µM 99% | [1]; at 11.0 µM 99% | [1]; at 33.0 µM 99% | [1]; at 100.0 µM 99% | [2]; at 3.7 µM 97% | [2]; at 11.0 µM 99% | [2]; at 33.0 µM 99% | [2]; at 100.0 µM 99% | [3]; [16] 97% | [3]; [17] 100% | [3]; at 50.0 µM 99.5%
inactive: [5]; at 1.2 µM -4% | [5]; at 3.7 µM 22% | [6]; at 1.2 µM 22% | [7]; at 1.2 µM -5% | [8]; at 1.2 µM 2% | [8]; at 3.7 µM 67% | [9]; at 1.2 µM -2% | [9]; at 3.7 µM 33% | [10]; at 1.2 µM 0% | [10]; at 3.7 µM 28% | [12]; at 1.2 µM -2% | [12]; at 3.7 µM 11% | [13]; [16] 23% | [14]; at 1.2 µM -9% | [14]; at 3.7 µM 4% | [15]; at 1.2 µM -5% | [1]; at 1.2 µM 1% | [1]; at 3.7 µM 30% | [2]; at 1.2 µM 4%
